# Reference: PubChem BioAssay
# The source made the active and inactive calls. The rule behind the calls is not given here.
# Biological target: Pantothenate synthetase (Mycobacterium tuberculosis (strain ATCC 25618 / H37Rv)) (UniProt P9WIL5)
# Test: Coupled enzyme confirmation of inhibitors against recombinant Mtb PanC (AID 375);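 note: 0% = full reaction with vehicle and 100% = no enzyme background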
# Details: coupled enzyme assay; at 10 µM, active compounds read high
# Pantothenate synthetase (Mycobacterium tuberculosis (strain ATCC 25618 / H37Rv)), sequence (P9WIL5 whole entry, looked up): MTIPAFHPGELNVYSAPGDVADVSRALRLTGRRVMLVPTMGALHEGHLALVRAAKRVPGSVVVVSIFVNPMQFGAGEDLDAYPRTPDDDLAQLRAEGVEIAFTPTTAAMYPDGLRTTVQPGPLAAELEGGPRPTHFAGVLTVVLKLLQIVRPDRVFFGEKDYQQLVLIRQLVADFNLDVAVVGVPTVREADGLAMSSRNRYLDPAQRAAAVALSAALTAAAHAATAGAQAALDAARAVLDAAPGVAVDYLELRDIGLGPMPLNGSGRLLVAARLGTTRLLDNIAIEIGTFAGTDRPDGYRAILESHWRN
row,Structure (SMILES),inhibition
1,COc1ccccc1CCNC(=O)C1CCCO1 (stereo not given),0% (inactive)
2,Cc1ccc(-c2nnn(CC(=O)NC3CC4CCC3C4)n2)cc1 (stereo not given),4% (inactive)
3,CCCCn1c(CNC(=O)CCC)nc2ccccc21,4% (inactive)
4,Cc1cc(S(=O)(=O)N2CCN(c3ccccc3C)CC2)ccc1F,5% (inactive)
5,O=c1c2ccccc2nnn1CSc1nnc2sc3ccccc3n12,0% (inactive)
6,CCOc1ccccc1C(=O)NCC(=O)OCC(=O)N1C(C)CCCC1C (stereo not given),7% (inactive)
7,CCN(CC)CCCN(Cc1cc2cc(OC)ccc2[nH]c1=O)C(=O)Nc1ccccc1,9% (inactive)
8,O=C(COc1ccc(Cl)cc1)Nc1ncccn1,9% (inactive)
9,Cc1nc(NC2=NCN(CCN3CCOCC3)CN2)nc2c(C)cccc12,0% (inactive)
10,O=C(Cn1ccc2ccccc2c1=O)NCCC(=O)NC1CCN(Cc2ccccc2)CC1,0% (inactive)
11,Cc1cc2c(c(=O)o1)C(C13C=CC(CC1)C3)C(C#N)=C(N)O2 (stereo not given),0% (inactive)
12,O=C(CC(C(=O)N1CCc2ccccc21)n1ccnc1)NCc1cccnc1 (stereo not given),0% (inactive)
13,CCOC(=O)C1=C(CC)Nc2ccccc2N=C1NC(=O)Cn1cnc2ccccc2c1=O,0% (inactive)
14,COc1cc(C2C(C#N)=C(N)OC3=C2C(=O)CC(C)(C)C3)ccc1OC(=O)N1CCOCC1 (stereo not given),5% (inactive)
15,COc1ccc(NC(=O)N2CCN(c3nc(-c4cccc(OC)c4)cs3)CC2)cc1,0% (inactive)
16,CCOc1ccc(OCc2cccc(C(=O)N3CCOCC3)c2)cc1,2% (inactive)
17,COc1ccc(C(=O)Nn2c(SCC(=O)NCC3CCCO3)nc3ccccc3c2=O)cc1 (stereo not given),2% (inactive)
18,O=c1[nH]c2ccccc2n1CCCN1CCN(C(c2ccccc2)c2ccccc2)CC1,1% (inactive)
19,CCc1oc2ccccc2c1C(=O)c1cc(Br)c(O)c(Br)c1,0% (inactive)
20,CCOC(=O)Cc1csc(NC(=O)CSc2nnc(C(C)C)n2CC)n1,0% (inactive)

row,Structure (SMILES),inhibition
1,CC(C)(C)OC(=O)NC(CCNC=C1C(=O)OC(C)(C)OC1=O)C(=O)O (stereo not given),4% (inactive)
2,O=C(NCC(c1cccnc1)N1CCN(c2ccccc2)CC1)c1ccc2c(c1)OCO2 (stereo not given),0% (inactive)
3,O=C(NCc1ccc(F)cc1)c1cc(-c2ccco2)on1,6% (inactive)
4,CCN(CC)C(=O)Oc1ccccc1NC(C)=O,1% (inactive)
5,Cc1nc2ncnn2c(N2CCC(C(=O)NCC3CCCO3)CC2)c1Cc1ccccc1 (stereo not given),0% (inactive)
6,COc1c2occc2c(OC)c2c(=O)cc(C)oc12,8% (inactive)
7,COc1ccc(-c2c3c(=O)n(C)c(=O)n(C)c3cn2-c2cccc(OC)c2)cc1,0% (inactive)
8,O=S(=O)(c1ccc(OCC(O)CN2CCN(c3ccccc3)CC2)cc1)N1CCOCC1 (stereo not given),7% (inactive)
9,O=C1NC2=C(C(=O)CCC2)C(c2ccc3ncccc3c2)N1 (stereo not given),0% (inactive)
10,COc1ccc(S(=O)(=O)NCC(=O)N(CC(=O)NCC2CCCO2)c2ccccc2C)cc1 (stereo not given),8% (inactive)
11,Cc1nc(N2CCC(C)CC2)c2c(C)c(C(=O)O)sc2n1,0% (inactive)
12,Cc1nc2cc(CO)ccc2n1C,4% (inactive)
13,O=C(NC1CC1)C1CCC(=O)N1C1CCCC1 (stereo not given),4% (inactive)
14,CNC(=O)OC(C)CNS(=O)(=O)c1ccc(C)cc1 (stereo not given),0% (inactive)
15,CCN1CCN(CCCNC(=O)C2c3ccccc3C(=O)N(C)C2c2ccc(OC)cc2)CC1 (stereo not given),0% (inactive)
16,COC(=O)Cn1ncc2c(C)n(Cc3ccccc3)c(C)c2c1=O,2% (inactive)
17,CC(C)n1nc(C(=O)Nc2nc3ccc(S(C)(=O)=O)cc3s2)c2ccccc2c1=O,0% (inactive)
18,O=C(CCN1C(=O)COc2ccccc21)NCCCN1CCN(c2ccccc2F)CC1,0% (inactive)
19,O=C(O)CCCNS(=O)(=O)c1ccc(NCc2ccccc2)c(C(=O)O)c1,0% (inactive)
20,Cc1ccc(SCC(=O)NCCN2C(=O)CSC2=O)c(C)c1,0% (inactive)
